± gives the standard deviation.
Columns and labels:
Settings in all cases: modulator concentration 10 µM
[1] = system: RAW-Dual (murine macrophage reporter line); assay: NF-kB reporter (SEAP) activity fold change vs agonist alone; higher = enhanced NF-kB activity
Outline: (§1)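 RAW-Dual murine macrophage reporter cells were plated at 50 000 per well in 384-well plates, pin-transferred compound to 10 μM final, and pre-incubated for 1 hour at 37 °C before a PRR agonist was added and the cells incubated overnight. NF-κB activity was read from supernatant SEAP with QUANTI-Blue at 620 nm absorbance, and IRF activity from Lucia luciferase with QUANTI-Luc by luminescence. Each signal was expressed as fold change by dividing by the mean agonist-only control on the same plate. Two replicate plates were averaged, with errors obtained by propagation.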

[2] = system: RAW-Dual (murine macrophage reporter line); assay: IRF reporter (Lucia luciferase) activity fold change vs agonist alone; higher = enhanced IRF activity
Outline: as §1

[3] = system: RAW-Dual (murine macrophage reporter line); assay: viability score (confluency relative to resting cells, overnight) (fraction); higher = more viable, active = viable (0.7 or more)
Outline: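 RAW-Dual macrophages in 384-well plates were incubated overnight with compound, final concentration 10 μM. Confluency images from IncuCyte were processed in IncuCyte software into two masks covering all imaged wells. The viability score is each well's confluency relative to resting cells, and a compound met the cutoff when both masks exceeded 70% of resting cells.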

[4] = agonist: CpG ODN 1826 0.5 ug/mL

Row | SMILES | NF-kB reporter [1, 4] | NF-kB reporter ([1]; agonist: LPS 0.1 ug/mL) | NF-kB reporter ([1]; agonist: MPLA […]) | IRF reporter ([2]; agonist: 3'3'-cGAMP 10 ug/mL) | IRF reporter ([2]; agonist: LPS 0.1 ug/mL) | IRF reporter ([2]; agonist: MPLA […]) | viability score [3]
1 | COC(=O)C1=CN(CC2CCCO2)C=C(C(=O)OC)C1c1cccc(Cl)c1 (configuration not stated) | 0.59 ± 0.053 | 0.736 ± 0.065 | 0.83 ± 0.072 | 0.82 ± 0.037 | 1.17 ± 0.069 | 1.1 ± 0.093 | 0.994 (active)
2 | Cc1ccc(N2C(=O)C(Cl)=C(Nc3cccc(C)c3C)C2=O)cc1Cl | 0.739 ± 0.062 | 0.897 ± 0.064 | 1.28 ± 0.053 | 0.549 ± 0.063 | 0.954 ± 0.039 | 1.63 ± 0.21 | 0.995 (active)
3 | O=C(CC1CC1)N1CCN(c2cc(C(F)(F)F)ncn2)CC1 | 0.929 ± 0.04 | 0.963 ± 0.081 | 1.29 ± 0.13 | 1.04 ± 0.091 | 1.04 ± 0.18 | 1.01 ± 0.43 | 1.01 (active)
4 | O=C(NCCCn1ccc2cccnc21)c1nc2ccccc2s1 | 0.766 ± 0.19 | 1.04 ± 0.092 | 1.09 ± 0.07 | 0.813 ± 0.071 | 0.942 ± 0.22 | 1.02 ± 0.15 | 1 (active)
5 | O=C(C1=C(O)C(=O)N(c2nccs2)C1c1ccccc1)c1cc2ccccc2o1 (configuration not stated) | 0.928 ± 0.054 | 1.57 ± 0.12 | 0.97 ± 0.062 | 0.664 ± 0.026 | 0.967 ± 0.19 | 0.885 ± 0.082 | 0.997 (active)
6 | CC1=NN(C(=O)CCCc2ccccc2)C(O)(c2ccc(Cl)cc2)C1 (configuration not stated) | 0.923 ± 0.1 | 1 ± 0.13 | 1.02 ± 0.049 | 0.899 ± 0.2 | 1.1 ± 0.065 | 1.13 ± 0.15 | 0.999 (active)
7 | COCC(C)NC(=O)c1ccc(Cl)c(Cl)c1 (configuration not stated) | 1.13 ± 0.12 | 0.926 ± 0.079 | 0.984 ± 0.043 | 0.953 ± 0.034 | 0.966 ± 0.05 | 0.992 ± 0.1 | 0.997 (active)
8 | CC(C(=O)O)c1ccc2c(c1)Cc1cccnc1O2 (configuration not stated) | 1.29 ± 0.17 | 1.41 ± 0.38 | 1.1 ± 0.1 | 0.966 ± 0.03 | 1.55 ± 0.28 | 1.15 ± 0.14 | 0.985 (active)
9 | COc1cccc2c1C(=O)c1c(O)c3c(c(O)c1C2=O)C[C@@](O)(C(=O)CO)C[C@@H]3O[C@H]1C[C@H](N)[C@H](O)[C@H](C)O1.Cl | 0.0942 ± 0.012 | 0.0784 ± 0.0047 | 0.178 ± 0.036 | 0.101 ± 0.014 | 0.0915 ± 0.01 | 0.127 ± 0.024 | 0.372 (inactive)
10 | CSCCC(NC(C)=O)C(=O)N1CCc2nc3ccc(Cl)cn3c(=O)c2C1 (configuration not stated) | 1.42 ± 0.35 | 0.918 ± 0.047 | 1.06 ± 0.12 | 1.01 ± 0.043 | 1.24 ± 0.17 | 1.29 ± 0.21 | 0.986 (active)
11 | CC(=O)OC1=C(O)C=CC2C(C)=CC(=O)OC12 (configuration not stated) | 0.954 ± 0.12 | 0.823 ± 0.079 | 1.04 ± 0.1 | 0.986 ± 0.034 | 1.3 ± 0.19 | 1.47 ± 0.3 | 1.01 (active)
12 | Cc1nc(Nc2ncc(C(=O)Nc3c(C)cccc3Cl)s2)cc(N2CCN(CCO)CC2)n1.Cl | 0.802 ± 0.035 | 1.01 ± 0.12 | 1.06 ± 0.067 | 0.976 ± 0.048 | 1.22 ± 0.28 | 1.34 ± 0.45 | 1 (active)
13 | CS(=O)(=O)N1C2CCC1CC(NC(=O)NC1CCCC1)C2 (configuration not stated) | 1.01 ± 0.11 | 1.03 ± 0.12 | 0.88 ± 0.059 | 0.98 ± 0.093 | 1.21 ± 0.14 | 1.2 ± 0.26 | 1.01 (active)
14 | CCOC(=O)C(Oc1ccc2c(c1)oc(=O)c1cc(OC)ccc12)c1ccccc1 (configuration not stated) | 1.04 ± 0.062 | 0.998 ± 0.13 | 0.929 ± 0.025 | 0.977 ± 0.04 | 1.02 ± 0.089 | 1.11 ± 0.21 | 1 (active)
15 | COc1cc(Cl)c(C)cc1NC(=O)c1ccccc1Cl | 0.906 ± 0.26 | 1.11 ± 0.062 | 1.4 ± 0.22 | 0.914 ± 0.042 | 0.991 ± 0.15 | 1.1 ± 0.12 | 0.981 (active)
16 | CCN(CC)CCNC(=O)c1ccc(N)cc1.Cl | 0.962 ± 0.14 | 0.935 ± 0.4 | 0.887 ± 0.052 | 0.952 ± 0.029 | 1.29 ± 0.3 | 1.29 ± 0.097 | 0.993 (active)
17 | O=C(c1ccc2ccccc2n1)N1CCc2ncncc2C1 | 1.08 ± 0.054 | 1.04 ± 0.083 | 0.862 ± 0.044 | 0.956 ± 0.063 | 1.09 ± 0.18 | 1.11 ± 0.27 | 1.01 (active)
18 | Cl.N=C(N)NC(=O)c1nc(Cl)c(N)nc1N.O.O | 0.856 ± 0.044 | 1.01 ± 0.087 | 1.05 ± 0.065 | 1.04 ± 0.048 | 1.2 ± 0.29 | 1.3 ± 0.46 | 0.984 (active)
19 | CC(C)(C)c1cc(C=NO)c(C(C)(C)C)s1 | 0.48 ± 0.028 | 1.03 ± 0.063 | 0.985 ± 0.061 | 0.6 ± 0.02 | 1.13 ± 0.074 | 0.746 ± 0.22 | 0.0422 (inactive)
20 | CSc1nc2cccc(F)c2c(=O)n1C1CC1 | 1.06 ± 0.078 | 1.02 ± 0.093 | 1.18 ± 0.076 | 1.09 ± 0.051 | 1.31 ± 0.25 | 1.52 ± 0.38 | 0.67 (inactive)
21 | COC(CNS(=O)(=O)c1cccnc1)c1ccc(C)s1 (configuration not stated) | 1.06 ± 0.073 | 0.992 ± 0.086 | 1.01 ± 0.096 | 1.01 ± 0.04 | 1.02 ± 0.048 | 0.958 ± 0.12 | 0.997 (active)
22 | COc1ccc(-c2oc(N=Cc3ccccc3O)c(C#N)c2-c2ccc(OC)cc2)cc1 | 0.895 ± 0.075 | 1.21 ± 0.079 | 0.997 ± 0.035 | 0.921 ± 0.2 | 1.05 ± 0.089 | 1.12 ± 0.18 | 1 (active)
23 | O=S(=O)(NCc1ccccn1)c1cccc(Cl)c1 | 0.918 ± 0.039 | 0.986 ± 0.12 | 1.06 ± 0.057 | 1.02 ± 0.061 | 1.32 ± 0.17 | 1.49 ± 0.46 | 0.986 (active)
24 | O=C(NC(=S)c1c(-c2ccccc2)cc2ccccn12)c1ccccc1 | 0.746 ± 0.058 | 0.786 ± 0.038 | 0.883 ± 0.078 | 0.516 ± 0.03 | 1.18 ± 0.086 | 1.36 ± 0.18 | 1.01 (active)
25 | COc1cc(OC)c(NC(=O)C2CCCN(c3ccc(-c4ccc(C)c(C)c4)nn3)C2)cc1Cl (configuration not stated) | 1.04 ± 0.09 | 1.04 ± 0.081 | 0.93 ± 0.04 | 0.964 ± 0.052 | 1.09 ± 0.066 | 1 ± 0.15 | 1.01 (active)
26 | CC1=C(C(N)=O)C(c2cccs2)NC(=O)N1 (configuration not stated) | 0.974 ± 0.086 | 1.03 ± 0.12 | 0.944 ± 0.034 | 1.01 ± 0.15 | 0.963 ± 0.045 | 0.942 ± 0.063 | 0.999 (active)

Reference: the supplement of paper PMC10646978
